High-throughput results from PubChem BioAssay.
Compounds with a hit are over-represented: about 0.45% of the library has one in this group of screens.
TexasRed fluor – alters Texas Red total fluorescence, flagging assay interference | TRb/SRC2 Texas Red total fluorescence interference | Potency, µM (titrated, usually from 106 µM), for inactives: top-dose fluorescence change, negative = quenching | actives 0.29% (n = 280,000) | AID 1479; active = well fitted curve in either direction with a large enough effect; inconclusive = small, poorly fitted or top-dose-only effect; also: potency is read from the fitted curve at half-maximal effect; % is scaled to controls: 0 for no effect and ±100 for the full control effect
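Human TRβ ligand-binding domain (0.6 uM) and Texas Red SRC2 peptide (20 nM) in Tris buffer with 1 uM T3 and 5% DMSO were incubated with pinned compound for 5 hr at ambient temperature. Total fluorescence was computed as S + 2P (555/632 nm).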
GoLoco inh red – inhibitors of human Gai1-RGS12 GoLoco interaction (red fluorophore); P63096; Gai1:RGS12 GoLoco peptide FP, rhodamine, 10 min; Potency, µM (doses to about 61.6 µM), for the others: top-dose activity, negative = inhibition, most hits filed as inhibitors; actives 0.44% (n = 230,000); AID 880; active = well fitted inhibition curve with a large enough effect, not every such curve was filed as active; inactive = no such curve, though single readings can be large or run the other way; also: potency is read from the fitted curve at half-maximal effect; % is scaled to controls: 0 for no effect and ±100 for the full control effect; nearly all actives have a fitted effect of over 30% in size
Target sequence (P63096 whole entry, looked up): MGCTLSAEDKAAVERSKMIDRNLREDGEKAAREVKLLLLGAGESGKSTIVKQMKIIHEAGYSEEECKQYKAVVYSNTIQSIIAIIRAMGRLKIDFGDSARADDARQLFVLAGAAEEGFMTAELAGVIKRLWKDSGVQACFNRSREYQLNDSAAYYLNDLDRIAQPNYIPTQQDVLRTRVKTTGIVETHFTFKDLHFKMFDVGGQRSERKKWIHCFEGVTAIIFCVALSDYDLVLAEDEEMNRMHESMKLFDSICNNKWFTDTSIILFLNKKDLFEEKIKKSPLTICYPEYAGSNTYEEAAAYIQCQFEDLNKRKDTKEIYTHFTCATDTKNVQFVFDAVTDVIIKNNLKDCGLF
a7 integrin act – activates integrin-mediated alleviation for muscular dystrophy; alpha7betagal myoblasts, beta-gal FDG fluorescence, 48 h; Potency, µM (series often up to 38.3 µM), without a hit: top-dose activation, actives largely listed as activators; actives 0.064% (n = 350,000);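 also: potency is read from the fitted curve at half-maximal effect; 100% = response of the positive control SU9516; nearly all actives have a fitted effect of over 60% in size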
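alpha7betagal+/- myoblasts (passage 13, 250/well) treated 48 h at 37C with compounds at 1:260 dilution of DMSO stock. Lysed, then beta-galactosidase activity read as FDG fluorescence (ex 480/em 540) after 30 min, with pre-read for autofluorescence.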
ERG Ets-DNA blk – blocks human ERG Ets domain binding to DNA; P11308; actives 0.028% (n = 370,000); fluorescence polarization, His-ERG Ets domain / labelled DNA; Potency, µM (highest dose often 76.9 µM), for inactives: at the top dose FP activity, negative = inhibition, hits mostly inhibitors; active = well fitted inhibition curve with a large enough effect in the polarisation, with a control signal flat; inconclusive = small, poorly fitted or top-dose-only effect, or effect the other way, or a change in a side signal; inactive = no such curve, though single readings can be large or run the other way; the % refers to the polarisation;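 also: polarization taken with two DNA probes labelled with fluorescein and Texas red; potency is read from the fitted curve at half-maximal effect; % of control where 0% means no effect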
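His-tagged ERG Ets domain (1 uM in the protein solution; 300mM KCl, 50mM Tris-HCl, 1mM EDTA, 1mM DTT, pH 7.5) received compound, then a probe mix of 5 nM fluorescein-DNA and 100nM Texas-615-DNA. Fluorescence polarization was read for both dyes.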
TRb SRC2 PPI – disrupts binding of human TR beta to SRC2; P10828; TRbeta-SRC2 peptide binding, fluorescence polarization; receptor liganded with 1 µM T3; Potency, µM (top dose mostly 106 µM), inactives show at the highest dose activity change, negative = inhibition, actives largely listed as inhibitors; actives 0.065% (n = 280,000);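 also: potency is read from the fitted curve at half-maximal effect; plate controls were bound peptide for no effect and peptide without receptor for full effect; nearly all actives have a fitted effect of over 50% in size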
Target sequence (P10828 whole entry, looked up): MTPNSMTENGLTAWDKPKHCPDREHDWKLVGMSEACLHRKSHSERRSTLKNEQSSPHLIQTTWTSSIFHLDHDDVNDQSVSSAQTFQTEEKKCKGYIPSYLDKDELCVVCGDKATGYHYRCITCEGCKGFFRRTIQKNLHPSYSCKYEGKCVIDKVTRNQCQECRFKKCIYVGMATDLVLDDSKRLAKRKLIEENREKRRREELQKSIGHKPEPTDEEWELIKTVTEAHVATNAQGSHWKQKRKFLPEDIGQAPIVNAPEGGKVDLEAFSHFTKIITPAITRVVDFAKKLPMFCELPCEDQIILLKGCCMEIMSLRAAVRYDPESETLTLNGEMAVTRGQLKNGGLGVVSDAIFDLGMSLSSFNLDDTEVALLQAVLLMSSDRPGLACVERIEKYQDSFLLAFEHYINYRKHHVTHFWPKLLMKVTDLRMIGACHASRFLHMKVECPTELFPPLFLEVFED
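Binding of a 20-amino-acid Texas Red SRC2 peptide (20 nM) to TRb ligand-binding domain (0.6 uM) with agonist T3 at 1 uM was followed by fluorescence polarization after a 5 hr room-temperature incubation.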
CBFb-RUNX1 inh – blocks binding between human CBF-beta and RUNX1 | Q01196+Q13951 | AlphaScreen CBFb-His/RUNX1-biotin binding, biochemical | Potency, µM (titrated, usually from 59.8 µM), for inactives: at the highest dose activity, negative = inhibition, hits mostly inhibitors | 230,000 tested, under 10 active | AID 1477; also: % of control where 0% means no effect
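AlphaScreen binding: CBFb-His and RUNX1-biotin (30 nM each) preincubated 20 min, compound added for 15 min, then nickel and streptavidin beads for 90 min, all at room temperature. Disruption of the interaction by any mechanism counts as activity.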
An asterisk follows results filed as active; u = inconclusive; x = not tested or not shown; ! = not confirmed by another sample; [ ] = another dose, or the depositor's remark. Unless noted, calls follow the shape of the dose curve; as a rule, active = well fitted curve in the direction sought with a large enough effect; inconclusive = small, poorly fitted or top-dose-only effect, or another doubt; inactive = no such curve, though single readings can be large; an effect the other way counts as inactive or inconclusive.

SMILES	TexasRed fluor	GoLoco inh red	a7 integrin act	ERG Ets-DNA blk	TRb SRC2 PPI	CBFb-RUNX1 inh
CCOc1cc(C(=O)Nc2ccc(NC(=O)c3cc4ccccc4o3)c(OC)c2)cc(OCC)c1OCC	35.5µM*[quencher]	x	x	-8.2%	-15.4%	x
O=C1C2C3C=CC(C3=C(c3ccccc3)c3ccccc3)C2C(=O)N1Cc1ccccc1 (configuration not stated)	1.0%	14.1µM*	-9.0%	0.3%	5.6%	1.4%
CC[n+]1c(C)sc2sc3ccccc3c21	0.7%	11.2µM*	x	x	1.4%	-6.0%
OCC1OC(/C=C\c2ccccc2)C=CC1Oc1ccc2c(c1)OCO2 (configuration not stated)	1.0%[11.2 µM]	x	x	x	8.0%[11.2 µM]	-1.5%[13.1 µM]
CC1(C)S[C@@H]2[C@H](NC(=O)[C@H](C(=O)O)c3ccsc3)C(=O)N2[C@H]1C(=O)O	-1.0%	25.1µM*!	x	x	2.2%	1.9%
CCc1ccc(-n2c(-c3ccccc3)c(C)n3c4c(=O)n(C)c(=O)n(C)c4nc23)cc1	56.2µM*[quencher]	x	x	-0.8%	-17.3%	x
CC(C)(C)c1cc(C(C)(C)C)c(O)c(C(C)(C)C)c1	2.8%[201 µM]	x	x	x	2.9%[201 µM]	x
O=C(COc1cc2oc(=O)c3c(c2cc1Cl)CCCC3)NCC1CCC(C(=O)O)CC1 (configuration not stated)	x	x	7.08µM*	12.1%	x	x
Cc1ccc(C(=O)NN2C(=O)/C(=C/c3cn(C)c4ccccc34)SC2=S)cc1	-7.3%	22.4µM*	2.0%	2.2%	-9.8%	-13.5%
Cc1ccc(-c2c(C)n3c4c(=O)n(C)c(=O)n(C)c4nc3n2-c2cccc(O)c2)cc1	11.2µM*[quencher]	x	x	-1.0%	-6.2%	x
O=C(Cn1c(=O)c2ccccc2n2nncc12)Nc1cccc(F)c1	-0.6%	x	x	2.4%	-1.9%	x
O=C(CSc1nnnn1-c1ccccc1)Nc1ccc(N2CCOCC2)c(Cl)c1	-0.9%	7.08µM*	-20.2%	-14.7%	-2.6%	-4.8%
C[N+]1(C)CCC(=C2c3ccccc3CC(=O)c3sccc32)CC1	1.8%	14.1µM*	-36.8%	-1.3%	7.7%	4.7%
C[C@@H]1CC[C@H]2[C@H](C)C3[C@H](C[C@H]4[C@@H]5CC=C6C[C@@H](O)CC[C@@]6(C)[C@@H]5C[C@@H](O)[C@]34C)N2C1 (some centres not stated)	x	10.4%[14.2 µM]	x	x	x	x
Cc1cc(NC(=O)CCC(=O)N(C2CC2)C(C(=O)NC(C)(C)C)c2ccccc2Cl)no1 (configuration not stated)	x	x	-11.7%	2.8%	x	x
CN(C)c1ccc(C(=S)N2CCN(c3ccc([N+](=O)[O-])cc3)CC2)cc1	-3.8%	20µM*	-3.1%	7.6%	1.7%	4.4%
COc1ccc(C2=C(C)C(=O)N(Cc3ccc(C(=O)NCc4cccc(C)c4)cc3)S2(=O)=O)cc1	158µM*[quencher]	x	x	7.6%	-24.0%	x
Cc1cc(=O)oc2cc(NC(=O)[C@H](CCCCN)NC(=O)[C@H](CC3CCCCC3)NC(=O)OCC3c4ccccc4-c4ccccc43)ccc12	-2.5%	x	x	x	1.5%	11.3%
Cc1ccc(N(C)C(=O)c2cc(S(=O)(=O)N3CCc4ccccc43)cn2C)cc1	x	x	0.4%	8.1%	x	x
CC(C)c1cccc2c([Si](C)(C)C)c3c(nc12)-c1cccc(=O)n1C3	1.6%	13.1%	x	x	-3.5%	u
O=C(O)CCCNC(=O)CCn1nnc2ccccc2c1=O	2.6%	-4.8%	11.2µM*	4.6%	0.9%	-1.8%
COc1cc(-c2ccc(N=C=O)c(OC)c2)ccc1N=C=O	-4.9%[201 µM]	-0.2%	x	x	4.7%[201 µM]	-7.0%[21.7 µM]
COc1ccc(OC)c(NC(=O)CN2C(=O)c3ccccc3Sc3ccc(C(=O)N4CCCC4)cc32)c1	794µM*[quencher]	x	x	4.0%	-20.2%	x
Cn1nnnc1SCC(=O)N1CCCCC1	x	x	6.4%	15.0%	x	x
O=C(Nc1ccc(Cl)cc1)N1CCN(Cc2ccc3c(c2)OCO3)CC1	-0.9%	-9.9%	13.1%	3.7%	3.4%	9.8%
SMILES	TexasRed fluor	GoLoco inh red	a7 integrin act	ERG Ets-DNA blk	TRb SRC2 PPI	CBFb-RUNX1 inh
COc1cc2c3cc1Oc1c(OC)c(OC)cc4c1[C@@H](Cc1ccc(OC(=O)c5ccc([N+](=O)[O-])cc5)c(c1)Oc1ccc(cc1)C[C@@H]3N(C)CC2)N(C)CC4	-4.2%	x	x	x	1.0%	9.7%
C=CCN1C=C/C(=C\C=C(C#N)C#N)c2ccccc21	-0.8%	178.7%	-12.1%	128.5%	-6.8%	-5.3%
Cc1ccccc1C(=O)Nc1cccc(N)c1	0.1%	7.3%	2.8%	-0.7%	5.1%	2.9%
CCn1c(=O)n(C2=C(CO)CN(CC3CCCCCCC3)CC2)c2ccccc21	0.0%	x	x	x	4.3%	22.6%
COc1ccc(N(C)C(=O)c2cc(S(=O)(=O)N3CCc4ccccc43)cn2C)c(OC)c1	0.0158µM*[quencher]	x	x	-9.2%	-19.7%	x
CC(=O)OCOC(=O)CNc1ccccc1OCCOc1ccccc1NCC(=O)OCOC(C)=O	u	x	x	x	-1.0%	u
O=C(O)C1NCCN(C(=O)c2ccc3c(ccc4ccccc43)c2)C1C(=O)O (configuration not stated)	-2.9%	x	x	x	4.5%	1.1%
O=S(=O)(Nc1cc(O)cc2cccnc12)c1ccc(Cl)s1	-3.3%	x	x	x	u	u
Cc1cc(NC(=O)CCC(=O)N(Cc2cccnc2)C(C(=O)NC(C)(C)C)c2ccccc2Cl)no1 (configuration not stated)	x	x	3.98µM*	6.2%	x	x
O=C(CCCC[C@@H]1SC[C@H]2NC(=O)N[C@H]12)Nc1ccc(C(=O)O)cc1	-20.3%	x	x	x	-1.7%	x
COc1ccc(-c2nc3c(c4c2C[C@H](c2ccccc2)OC4)CN(C(=O)Nc2cccc(C#N)c2)CC3)c(C)c1	-3.2%[11.2 µM]	1.2%[14.2 µM]	x	x	-1.9%[11.2 µM]	-1.9%[13.1 µM]
CC1CCc2c(sc3nc(-c4cc5ccccc5oc4=O)nc(Cl)c23)C1 (configuration not stated)	31.6µM*[quencher]	x	x	9.4%	-28.9%[53 µM]	x
NC(CC(=O)Nc1ccc(Oc2cc(F)c(F)cc2Br)cc1)C(=O)O (configuration not stated)	1.7%	x	x	x	6.0%	7.4%
CCCCCCN1C=C/C(=C\C=C(C#N)C#N)c2ccccc21	44.7µM*[fluorescent]	240.5%	2.6%	134.0%	39.8µM*	u
CCCCCCCCCCCCCCN	-4.5%[201 µM]	x	x	x	3.3%[201 µM]	x
COc1ccc(NC(=O)CN2C(=O)c3ccccc3Sc3ccc(C(=O)N4CCOCC4)cc32)c(OC)c1	-5.0%	4.8%	-16.4%	5.4%	-2.9%	-8.5%
Cc1ccccc1C(=O)Nc1cccc(NC(=O)c2ccc(C(C)(C)C)cc2)c1	0.159µM*[quencher]	x	x	3.6%	-24.4%[53 µM]	x
